Screening data (PubChem BioAssay)
Rows were chosen to be rich in hits. Some 7.2% of all compounds tested hit in one or more screens of this group.
SNCA expr inhib = SNCA gene expression inhibition | HEK-293 SNCA-luciferase knock-in, luminescence, 24 h | Potency, µM (titrated, usually from 57.2 µM), for the others: top-dose activity change, negative = inhibition, hits mostly inhibitors | 140,000 compounds, 0.17% hits;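 also: plate controls were DMSO cells for no effect and cell-free wells for full effect; nearly all actives have a fitted effect of over 45% in size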
HEK293 viab = cell viability loss counter-screen; 150,000 compounds, 0.12% hits; HEK-293-SNCA-luc viability, GF-AFC fluorescence, 24 h; AID 1671193; Potency, µM (doses to about 57.1 µM), for inactives: top-dose activity change, negative = cytotoxicity, actives largely listed as cytotoxic;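 also: 0% = DMSO-treated cells and -100% = medium-only wells without cells; nearly all actives have a fitted effect of over 30% in size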
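HEK-293-SNCA-luc cells (1500/well) plated 24 h, then exposed 24 h to a dilution series; GF-AFC added 30 min at 37C, fluorescence 405/540 nm; normalised to medium-only and DMSO wells, Hill fit.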
FLuc inh = Photinus pyralis luciferase inhibition. P08659. purified P. pyralis luciferase, luminescence, biochemical. Potency, µM (top dose mostly 115 µM), hits mostly inhibitors. 76,000 compounds, 2.5% hits; also: nearly all actives have a fitted effect of over 65% in size
Target sequence (P08659 whole entry, looked up): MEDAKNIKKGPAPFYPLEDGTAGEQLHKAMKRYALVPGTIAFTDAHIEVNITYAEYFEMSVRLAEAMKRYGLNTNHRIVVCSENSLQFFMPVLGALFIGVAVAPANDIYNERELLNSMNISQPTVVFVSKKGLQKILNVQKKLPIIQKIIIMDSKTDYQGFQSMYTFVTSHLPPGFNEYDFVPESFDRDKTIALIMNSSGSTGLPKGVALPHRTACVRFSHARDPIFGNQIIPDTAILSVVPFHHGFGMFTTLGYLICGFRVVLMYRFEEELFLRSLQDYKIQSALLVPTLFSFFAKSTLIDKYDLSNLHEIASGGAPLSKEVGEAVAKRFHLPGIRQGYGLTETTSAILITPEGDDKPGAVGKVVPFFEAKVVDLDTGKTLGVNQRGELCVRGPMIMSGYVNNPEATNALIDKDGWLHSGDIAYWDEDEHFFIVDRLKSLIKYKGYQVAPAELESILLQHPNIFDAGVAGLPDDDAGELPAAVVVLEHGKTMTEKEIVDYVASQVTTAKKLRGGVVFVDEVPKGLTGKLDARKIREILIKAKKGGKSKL
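Inhibitors were tested against purified firefly luciferase in a biochemical, low-substrate format (both substrates at 10uM) and luminescence measured with a CCD imager.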
HEK293 tox = kills HEK 293 cells | HEK 293 viability, ATP luminescence (CellTiter-Glo), 48-72 h | Potency, µM (series often up to 115 µM), without a hit: at the highest dose activity change, negative = cytotoxicity, hits mostly inhibitors | 94,000 compounds, 6.6% hits; also: nearly all actives have a fitted effect of over 60% in size
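Pintool-delivered compounds were incubated with HEK 293 cells (250 cells/well) at 37 degree Celsius for 48 or 72 hr. ATP-dependent luminescence (CellTiter-Glo) then reported remaining viable cells.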
NPR1 antag = antagonists of human natriuretic peptide receptor Npr1. 76,000 compounds, 1.6% hits. HEK293 hNpr1 GloSensor cGMP, ANP-stimulated luminescence. Potency, µM (top dose mostly 46.3 µM), without a hit: top-dose activity change, negative = inhibition, actives largely listed as inhibitors. P16066; calls by dose curve; also: nearly all actives have a fitted effect of over 60% in size
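HEK293 cells stably expressing human Npr1 and cGMP GloSensor pGS-40F, loaded 2 h with 2% GloSensor reagent, given compound 30 min at room temperature. Luminescence read before and 20 min after 0.1 nM hNppA.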
3T3 cytotox = kills NIH 3T3 cells; NIH 3T3 viability, CellTiter-Glo ATP luminescence, 48-72 h; Potency, µM (doses to about 96.7 µM), inactives show top-dose activity change, negative = cytotoxicity, actives largely listed as inhibitors; 94,000 compounds, 4.3% hits; also: nearly all actives have a fitted effect of over 55% in size
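Cytotoxicity is measured as loss of cellular ATP: NIH 3T3 cells (400/well) are exposed to compound for 48 or 72 hr at 37 °C, then CellTiter-Glo luminescence is imaged after 10 min at room temperature.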
An asterisk follows results filed as active; i = inactive; ? = inconclusive; nt = no result given; [ ] = another dose, or the depositor's remark. Unless noted, calls follow the shape of the dose curve; as a rule, active = well fitted curve in the direction sought with a large enough effect; inconclusive = small, poorly fitted or top-dose-only effect, or another doubt; inactive = no such curve, though single readings can be large; an effect the other way counts as inactive or inconclusive. Unless noted, % is scaled to controls: 0 for no effect and ±100 for the full control effect; potency is read from the fitted curve at half-maximal effect.

SMILES	SNCA expr inhib	HEK293 viab	FLuc inh	HEK293 tox	NPR1 antag	3T3 cytotox
O=C1NCCC[C@@H]1NC(=O)[C@@H]1CN(C(=O)c2cccc(F)c2)CCN1C(=O)c1cnccn1	-17%	4%	i	-10%	0%	-3%
CC(C)NC(=O)C1CCCCN1Cc1ccc(-c2ccsc2)cc1 (configuration not stated)	-18%	0%	nt	50µM*	nt	?
Cc1ccc(CN2CCn3c(nnc3[C@@H]3C[C@@H](O)CN3Cc3cccnc3)C2)s1	-8%	0%[12.5 µM]	i	3%	17%	4%
O=C(Nc1ccccc1)Nc1ccc([C@@H](O)[C@H]2COCC(=O)N2Cc2ccc(F)cc2)cc1	33%	-22%	?	79µM*	5%	?
COc1ccccc1Nc1ccnc(N2CCCC(C(=O)N3CCOCC3)C2)n1 (configuration not stated)	6%	-16%[12.5 µM]	nt	?	nt	-42%
COc1ccc(OCC2(C)COc3ccc(C(=O)Nc4ccn(C)n4)cc3N2)cc1 (configuration not stated)	?	?	?	?	18µM*	?
COc1ccc(C(=O)NCCNC(=O)c2cccc(-c3ccc(SC)cc3)c2)cc1	-2%	9%[12.5 µM]	nt	?	nt	?
O=C(Nc1cccn2nc(C3CCC3)nc12)c1ccccn1	?	?	i	?	-20%	8.9µM*
Cc1noc(-c2nc(-c3cccc(Br)c3)no2)n1	11%	-3%	?	?	-15%	0%
C[C@H]1CCCN1C(=O)c1nnc(COc2ccc(C#N)cc2)n1-c1ccccc1	5%[87.6 µM]	7%[87.6 µM]	i	-27%[172 µM]	-1%[70.6 µM]	35µM*
CCCc1noc(-c2ccn3c(CNC(=O)c4ccc(CC)cc4)nnc3c2)n1	42%	9%	i	-2%	0%	-23%
O[C@@H]1C[C@@H](c2nnc3n2CCN(Cc2ccc4c(c2)CCO4)C3)N(Cc2ccccc2)C1	-17%	-1%[12.5 µM]	i	-8%	-1%	-24%
CCc1noc(-c2cn(C3CCN(C(=O)c4cccc(C#N)c4)CC3)nn2)n1	-19%	-5%	i	-23%	14%	?
COc1ccc2[nH]c3c(c2c1)CCNC31CCN(C(=O)c2ccc(OC)nc2OC)CC1	-26%	2%[12.5 µM]	i	11µM*	3%	-28%
CN1c2cc(C(=O)Nc3cccc(F)c3)ccc2C(=O)N2CCCCC21 (configuration not stated)	95%	2%[12.5 µM]	25µM*	?	-23%	-22%
O=C(Nc1ncc(-c2cccc(F)c2)c2c1OCC2)c1c[nH]c2ccccc12	35%[87.6 µM]	-16%[87.6 µM]	?	50µM*	-12%[70.6 µM]	40µM*
CC(=O)NCc1nnc2n1C(C(=O)NCc1cccs1)CC2 (configuration not stated)	?	9%[12.5 µM]	nt	-19%[172 µM]	nt	-25%[138 µM]
CC(C)CCNC(=O)c1ccc(-c2ccc(N3CCSCC3)nc2)cc1	2%	-13%	?	-28%	-7%	i
CC(C)(Oc1nn(CCN2CCOCC2)c2ccccc12)C(=O)NCc1ccccc1	-20%[87.6 µM]	2%[87.6 µM]	i	?	-11%[70.6 µM]	-12%[138 µM]
COc1ccccc1CNC(=O)C[C@@H]1CCNC[C@@H]1Cc1cc(CSc2ccccc2)on1	7%	-11%	i	?	-9%	79µM*
CC1=C[C@@H](CNC(=O)Nc2ccc(F)cc2)[C@H](C(C)C)C[C@H]1Cc1nc2c(C)cccc2[nH]1	?	?	?	?	-23%	40µM*
CCN1C(=O)CCc2cc(NC(=O)c3ccc(OC)cc3C)ccc21	10%	-3%	25µM*	71µM*	-2%	?
O=C(Nc1ccccc1)Nc1ccc([C@H]2OCC(=O)N(Cc3ccc(F)cc3)[C@@H]2CO)cc1	-7%	-10%	i	40µM*	-16%	?
COc1ccc(CC2CCOC3(CCN(C(=O)c4ccco4)CC3)C2)cc1 (configuration not stated)	-20%	2%	nt	50µM*	nt	?
